# Assay results reported in PubChem BioAssay (NCATS).
# A number with no mark means an inactive call. Results filed as inconclusive are left out. A call without a number means that no potency is given here. Activity calls are given as the source filed them. Unless noted, calls follow the shape of the dose curve; as a rule, active = well fitted curve in the direction sought with a large enough effect; inconclusive = small, poorly fitted or top-dose-only effect, or another doubt; inactive = no such curve, though single readings can be large; an effect the other way counts as inactive or inconclusive.
# Columns and labels:
# [1] = molecular target: Cytochrome P450 2C19 (Homo sapiens) (UniProt P33261); assay: qHTS Assay for Inhibitors and Substrates of Cytochrome P450 2C19 (AID 899); also: nearly all actives have a fitted effect of over 60% in size; also: potency is read from the fitted curve at half-maximal effect
# How it was run: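 In 50mM KPO4, the reaction held 5nM enzyme and KM-level (10uM) Luciferin-H EGE; it ran 60 min at 37C after NADPH regeneration and a 10 min compound preincubation. Luminescence values were scaled to 57uM ketoconazole as complete inhibition.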
# [2] = Confirmation and Secondary Assay for Modulators of Hemoglobin Beta Chain Splicing at IVS2 654 locus (AID 910);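 also: per-well total GFP intensity by laser scanning cytometry after 2-day treatment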
# How it was run: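 HeLa cells stably carrying EGFP interrupted by mutant beta-globin IVS2-654 intron (CMV-driven) were treated with compound for 2 days at 37C; corrected splicing was scored as total peak GFP intensity per well (488 nm excitation, 500-520 nm emission).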
# [3] = Confirmatory qHTS for VERO E6 Cytotoxicity Assay: Counterscreen for SARS-CoV-2 CPE Assay (AID 1508605; calls by dose curve; also: nearly all actives have a fitted effect of over 60% in size; also: potency is read from the fitted curve at half-maximal effect)
# [4] = Viability counterscreen for agonist of constitutive androstane receptor (CAR) against the NCATS DSHEA and TCM libraries (AID 1794838)
# How it was run: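 Multiplexed counterscreen: after 24 h compound exposure with 0.75 uM PK11195, HepG2-CYP2B6-hCAR viability was quantified fluorimetrically (CellTiter-Fluor, 405/540 nm) prior to the ONE-Glo luciferase read.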
# [5] = molecular target: Nuclear receptor subfamily 1 group I member 3 (Homo sapiens) (UniProt Q14994); assay: Primary qHTS for agonist of constitutive androstane receptor (CAR) against the NCATS DSHEA and TCM libraries (AID 1794839); conditions: Potency: CAR antagonist co-added at 0.75 µM unless noted; also: potency is read from the fitted curve at half-maximal effect
# How it was run: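 Concentration–response screen in HepG2-CYP2B6-hCAR cells under 0.75 µM PK11195; 24 h exposure; luminescent reporter signal with multiplexed fluorescent viability.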
# [6] = HepG2 viability counterscreen (readout 2: ATP content) against the NCATS DSHEA and TCM libraries (AID 1794840);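 also: HepG2 cells exposed to substances for about 24 h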
# How it was run: (§1)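 After HepG2 cells attach for ~4 h, substances are added and incubated ~24 h at 37C, 5% CO2. GF-AFC fluorescence then CellTiter-Glo luminescence give protease and ATP readouts.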
# [7] = HepG2 viability counterscreen (readout 1: protease activity) against the NCATS DSHEA and TCM libraries (AID 1794841);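 also: cells exposed to compounds for about 24 h before the protease read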
# How it was run: as §1
# [8] = KB-3-1 P-gp reporter qHTS against the NCATS DSHEA and TCM libraries (AID 1919975)
# How it was run: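 Cell viability qHTS: 500 KB-3-1 cells/well, substances in titration, ~72 h, 37C; luminescent CellTiter-Glo read.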
# [9] = qHTS Counterscreen for compound interference against the NCATS DSHEA and TCM libraries (AID 1919978); conditions: firefly luciferase detection reagent interference, luminescence;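 also: compounds preincubated with 1 µM D-luciferin or buffer before detection reagent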
# How it was run: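 Interference check: test samples were incubated with D-luciferin (final 1 uM) or buffer only for 15 min, room temperature, in a qHTS titration up to 39.8 uM, then developed with detection reagent and read by luminescence.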
# [10] = molecular target: Nuclear receptor subfamily 1 group I member 2 (Homo sapiens) (UniProt O75469); assay: Dual reporter qHTS for antagonist of Pregnane X Receptor (hPXR) against the NCATS DSHEA and TCM libraries: Luminescence Readout (AID 1920060);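 also: HepG2 cells carrying hPXR luciferase reporter stimulated with rifampicin at 2 µM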
# How it was run: (§2)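 hPXR-Luc HepG2 cells exposed 24 h at 37 C to compounds with 2 uM rifampicin in antagonist mode; luciferase luminescence measured by ONE-Glo, with CellTiter-Fluor viability read beforehand.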
# [11] = Dual reporter qHTS for antagonist of Pregnane X Receptor (hPXR) against the NCATS DSHEA and TCM libraries: Fluorescence Readout (AID 1920061)
# How it was run: as §2
# [12] = molecular target: Cytochrome P450 2D6 (Homo sapiens) (UniProt P10635); assay: Cytochrome P450 family 2 subfamily D member 6 (CYP2D6) small molecule antagonists: luciferase biochemical (cell-free) qHTS assay (AID 1645840; active = well fitted curve in the direction sought with a large enough effect in the repeat runs; an effect the other way counts as inactive or inconclusive; also: nearly all actives have a fitted effect of over 55% in size)
# How it was run: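 P450-Glo CYP2D6 system: proluciferin substrate converted by enzyme to luciferin, read by luminescence proportional to activity. Enzyme-substrate mix with compound 10 min at room temperature, then NADPH regeneration 1 h before detection reagent.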
# [13] = molecular target: Cytochrome P450 2C9 (Homo sapiens) (UniProt P11712); assay: Cytochrome P450 family 2 subfamily C member 9 (CYP2C9) small molecule antagonists: luciferase biochemical (cell-free) qHTS assay (AID 1645842; active = well fitted curve in the direction sought with a large enough effect in the repeat runs; an effect the other way counts as inactive or inconclusive; also: nearly all actives have a fitted effect of over 55% in size)
# How it was run: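 P450-Glo CYP2C9 system: proluciferin substrate with enzyme in mix containing 0.4% BSA, 10 min at room temperature, then NADPH regeneration solution added and incubated 1 h at 37C. Detection reagent stopped reaction; luminescence read after 20 min as RLU.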
# [14] = Confirmatory qHTS to identify inhibitors of SARS-CoV-2 cell entry (AID 1645844; calls by dose curve; also: potency is read from the fitted curve at half-maximal effect; nearly all actives have a fitted effect of over 45% in size)
# How it was run: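 Using stable human ACE2 Expi293F cells, compounds preincubated 1 hr before spike pseudoparticle infection; luciferase signal after 48 hr at 37C, 5% CO2, normalised to spike PP and no-fusion-protein PP wells.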
# CP262 = assay: qHTS profiling for inhibitors of Plasmodium falciparum proliferation (AID 504749); also: nearly all actives have a fitted effect of over 60% in size; conditions: P. falciparum in erythrocytes, SYBR Green DNA, 72 h; series mostly up to 28.7 µM
# How it was run: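 Quantitative HTS: compounds pinned into medium, infected erythrocytes added (0.3% parasitemia, 2.5% hematocrit), 72 h culture at 37 C under 5% CO2. Saponin/Triton lysis with SYBR Green I, overnight RT, then fluorescence read.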
# [15] = qHTS Assay for Identification of Small Molecule Antagonists for Thrombopoietin (TPO) Signaling Pathway (AID 918); conditions: TPO-dependent cell signaling reporter, antagonist mode; also: potency is read from the fitted curve at half-maximal effect; nearly all actives have a fitted effect of over 60% in size
# How it was run: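 Inhibition read as reduced luciferase luminescence after 24 h at 37 C in IL-3-deprived Ba/F3 cells carrying human TPO receptor and GPIIb-promoter reporter, stimulated with 26 pM TPO (final, its EC50) alongside compound.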
# [16] = Cytometric Cell-Based qHTS for Inhibitors of the mTORC1 Signaling Pathway in MEF (Tsc2-/-, p53-/-) Cells (AID 2660);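 also: percent of cells above a phospho-rpS6 to PI ratio cutoff in each well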
# How it was run: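 Tsc2-/-, p53-/- MEFs (empty vector) exposed to compound 24 h at 37 C, fixed, stained with Alexa-488 anti-phospho-rpS6 Ser235/236 and propidium iodide. Acumen laser scanning; phospho-S6/PI ratio thresholded against 7.5 nM rapamycin, reported as % positive cells.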
# [17] = High Content Imaging Cell-Based qHTS for Inhibitors of the mTORC1 Signaling Pathway in MEF (Tsc2-/-, p53-/-) Cells (AID 2666);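 also: percent of cells scored positive for phospho-rpS6 Ser235/236 immunostaining by imaging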
# How it was run: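 Inhibition of rpS6 phosphorylation is measured by immunofluorescence imaging in empty-vector Tsc2-/-, p53-/- mouse embryonic fibroblasts after 24 hrs compound exposure at 37 degree Celsius. Results are reported as % positive cells per well.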
# [18] = High Content Imaging Cell-Based qHTS for Inhibitors of the mTORC1 Signaling Pathway in MEF Cells (AID 2667);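 also: Tsc2-/- p53-/- MEFs stably re-expressing wild-type Tsc2 exposed 24 h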
# How it was run: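 Fixed-cell imaging of phospho-S6 (Ser235/236, Alexa-488) after 24 hrs of compound treatment at 37 degree Celsius. Signal was normalized to Hoechst, and thresholds from the highest and lowest wells split cells into % active versus % non-active.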
# [19] = Cytometry Cell-Based qHTS for Inhibitors of the mTORC1 Signaling Pathway in MEF cells (AID 2668);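 also: Tsc2-/- p53-/- mouse embryonic fibroblasts stably re-expressing wild-type Tsc2; percent cells positive for phospho-rpS6 Ser235/236 relative to propidium iodide stain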
# How it was run: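 In MEFs grown in DMEM + 10% FBS, a 24 hrs compound exposure preceded imaging of phospho-rpS6 Ser235/236 by laser-scanning cytometry.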
# Chain of Cytochrome P450 2D6 (Homo sapiens) (P10635 whole entry, looked up): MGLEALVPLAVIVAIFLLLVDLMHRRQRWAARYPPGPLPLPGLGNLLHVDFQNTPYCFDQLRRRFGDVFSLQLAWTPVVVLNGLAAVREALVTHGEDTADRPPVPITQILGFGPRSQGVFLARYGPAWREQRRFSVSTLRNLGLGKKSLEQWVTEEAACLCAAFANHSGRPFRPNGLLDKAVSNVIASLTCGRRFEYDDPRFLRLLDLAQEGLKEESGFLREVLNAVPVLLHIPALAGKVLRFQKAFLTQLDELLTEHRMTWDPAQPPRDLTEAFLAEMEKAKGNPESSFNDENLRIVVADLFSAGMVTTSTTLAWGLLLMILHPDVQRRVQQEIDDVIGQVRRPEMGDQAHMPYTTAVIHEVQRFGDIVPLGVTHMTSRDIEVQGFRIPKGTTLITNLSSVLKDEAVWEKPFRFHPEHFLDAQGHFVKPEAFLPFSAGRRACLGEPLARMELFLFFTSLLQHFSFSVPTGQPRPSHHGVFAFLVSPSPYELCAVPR
# Chain of Cytochrome P450 2C19 (Homo sapiens) (P33261 whole entry, looked up): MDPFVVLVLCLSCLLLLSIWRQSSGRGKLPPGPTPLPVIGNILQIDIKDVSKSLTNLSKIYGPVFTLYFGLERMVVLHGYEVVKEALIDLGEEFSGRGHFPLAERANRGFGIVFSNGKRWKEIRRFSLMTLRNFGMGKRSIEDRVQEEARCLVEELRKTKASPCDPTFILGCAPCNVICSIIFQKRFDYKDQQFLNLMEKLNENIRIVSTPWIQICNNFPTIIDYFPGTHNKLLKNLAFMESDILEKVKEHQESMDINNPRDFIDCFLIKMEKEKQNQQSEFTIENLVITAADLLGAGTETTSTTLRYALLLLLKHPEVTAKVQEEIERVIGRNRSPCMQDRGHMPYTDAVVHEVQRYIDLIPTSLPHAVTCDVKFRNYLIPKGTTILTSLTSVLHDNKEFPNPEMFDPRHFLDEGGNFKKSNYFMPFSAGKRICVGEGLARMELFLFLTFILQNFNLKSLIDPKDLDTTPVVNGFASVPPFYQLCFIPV
# Chain of Cytochrome P450 2C9 (Homo sapiens) (P11712 whole entry, looked up): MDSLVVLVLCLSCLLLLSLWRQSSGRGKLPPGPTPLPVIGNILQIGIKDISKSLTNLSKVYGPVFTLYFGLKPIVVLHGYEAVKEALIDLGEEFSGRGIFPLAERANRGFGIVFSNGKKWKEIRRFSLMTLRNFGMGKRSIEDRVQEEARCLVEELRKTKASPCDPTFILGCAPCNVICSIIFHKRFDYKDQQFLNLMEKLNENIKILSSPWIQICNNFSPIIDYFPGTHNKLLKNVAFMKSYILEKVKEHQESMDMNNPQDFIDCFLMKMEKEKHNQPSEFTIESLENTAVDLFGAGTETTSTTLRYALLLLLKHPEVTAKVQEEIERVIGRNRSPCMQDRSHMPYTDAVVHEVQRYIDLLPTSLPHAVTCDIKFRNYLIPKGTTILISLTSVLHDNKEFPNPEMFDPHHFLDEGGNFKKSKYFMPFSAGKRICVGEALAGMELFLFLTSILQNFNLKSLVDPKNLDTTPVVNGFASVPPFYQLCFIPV
# Chain of Nuclear receptor subfamily 1 group I member 3 (Homo sapiens) (Q14994 whole entry, looked up): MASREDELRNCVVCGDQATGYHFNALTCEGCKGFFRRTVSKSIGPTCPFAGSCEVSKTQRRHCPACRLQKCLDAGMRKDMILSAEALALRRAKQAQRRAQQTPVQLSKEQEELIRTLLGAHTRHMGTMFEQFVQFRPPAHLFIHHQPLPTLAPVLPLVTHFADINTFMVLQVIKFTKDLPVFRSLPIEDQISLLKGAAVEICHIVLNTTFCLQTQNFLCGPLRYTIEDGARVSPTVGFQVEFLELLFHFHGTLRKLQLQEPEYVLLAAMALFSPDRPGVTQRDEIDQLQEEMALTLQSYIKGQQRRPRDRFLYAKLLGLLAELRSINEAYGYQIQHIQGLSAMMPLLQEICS
# Chain of Nuclear receptor subfamily 1 group I member 2 (Homo sapiens) (O75469 whole entry, looked up): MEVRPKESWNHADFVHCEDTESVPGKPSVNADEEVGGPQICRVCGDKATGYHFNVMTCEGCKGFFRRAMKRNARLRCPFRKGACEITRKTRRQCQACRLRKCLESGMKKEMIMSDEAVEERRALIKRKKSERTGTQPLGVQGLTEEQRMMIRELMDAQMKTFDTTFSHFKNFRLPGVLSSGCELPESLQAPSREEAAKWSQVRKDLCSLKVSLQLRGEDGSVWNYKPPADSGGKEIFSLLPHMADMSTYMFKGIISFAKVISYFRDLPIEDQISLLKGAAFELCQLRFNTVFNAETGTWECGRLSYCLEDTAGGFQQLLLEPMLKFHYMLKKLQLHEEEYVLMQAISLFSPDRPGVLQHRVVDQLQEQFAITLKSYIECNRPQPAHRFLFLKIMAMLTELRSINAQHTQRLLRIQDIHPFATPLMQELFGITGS
smiles,measurement,setting,value
CN(C)[C@@H]1C(=O)C(C(N)=O)=C(O)[C@]2(O)C(=O)C3=C(O)c4c(O)cccc4[C@@](C)(O)[C@@H]3C[C@@H]12,Potency,[1],inactive
CN(C)C1C(=O)C(C(N)=O)=C(O)[C@@]2(O)C(=O)C3=C(O)c4c(O)ccc(Cl)c4[C@](C)(O)C3CC12 (stereo not given in full),Potency,[2],inactive
COC(=O)[C@@]12OC[C@]34[C@H]([C@@H](O)[C@@H]1O)[C@@]1(C)CC(=O)C(O)=C(C)[C@@H]1C[C@H]3OC(=O)[C@H](OC(=O)/C=C(\C)C(C)C)[C@@H]24,Potency,[3],127 nM (active)
C=C(C)[C@@H]1CCC(C)=C[C@H]1c1c(O)cc(CCCCC)cc1O,outcome,[4],inactive
same,Potency,[5],31600 nM [setting not given] (active)
same,outcome,[6],inactive
same,outcome,[7],inactive
same,outcome,[8],inactive
same,max response,[9],0.918%
same,outcome,[10],inactive
same,outcome,[11],inactive
CCCCCCC(C)(C)c1cc(O)c2c(c1)OC(C)(C)C1CC=C(CO)C[C@H]21 (stereo not given in full),Potency,[3],inactive
N#CC(O[C@@H]1O[C@H](CO[C@@H]2O[C@H](CO)[C@@H](O)[C@H](O)[C@H]2O)[C@@H](O)[C@H](O)[C@H]1O)c1ccccc1 (stereo not given in full),Potency,[12],inactive
same,Potency,[13],inactive
same,outcome,[4],inactive
same,Potency,[5],inactive
same,outcome,[6],inactive
same,outcome,[7],inactive
same,outcome,[8],inactive
same,max response,[9],-0.601%
same,outcome,[10],inactive
same,outcome,[11],inactive
C[C@@H](C1CC[C@@]2(O)C3=CC(=O)[C@@H]4C[C@@H](O)[C@@H](O)C[C@]4(C)[C@H]3CC[C@]12C)[C@H](O)CCC(C)(C)O (stereo not given in full),Potency,[12],inactive
same,Potency,[13],inactive
CO[C@H]1CCC(O[C@H]2C[C@H]([C@]3(C)CC[C@]4(C[C@H](O)[C@@H](C)[C@@H]([C@@H](C)/C=C(\C)C(=O)[C@H](C)C[C@H](C)C(=O)O)O4)O3)O[C@]3(O[C@@H]([C@H]4O[C@@](O)(CO)[C@H](C)C[C@@H]4C)C[C@@H]3C)[C@@H]2C)O[C@@H]1C (stereo not given in full),Potency,[14],681 nM (active)
CC(C)[C@]12O[C@H]1[C@@H]1O[C@@]13[C@@]1(C)CCC4=C(COC4=O)[C@@H]1C[C@@H]1O[C@@]13C2=O,Potency,[14],271 nM (active)
CCCC[N+]1(C)C2CC(OC(=O)C(CO)c3ccccc3)CC1C1OC12 (stereo not given),Potency,CP262,inactive
CC(C)(O)C1C2OC(=O)C1[C@]1(O)C[C@H]3O[C@]34C(=O)O[C@H]2[C@]14C (stereo not given in full) (tested in a mixture with another compound),Potency,CP262,inactive
CCCCN1C2CCC1CC(OC(c1ccc(F)cc1)c1ccc(F)cc1)C2 (stereo not given),Potency,[15],10000 nM (active)
NCC#Cc1ccccc1,Potency,[15],6310 nM (active)
C[C@H]1C2Cc3ccc(O)cc3[C@]1(C)CCN2CC1CC1,outcome,[16],inactive
same,Potency,[17],inactive
same,Potency,[18],inactive
same,Potency,[19],inactive
CC[C@@H](CO)NC(=O)[C@H]1C=C2c3cccc4c3c(cn4C)C[C@H]2N(C)C1,Potency,[1],126 nM (active)
CCC1/C=C/C=CCC(C)C(O)[C@@](C)(O)C(=O)C(C)C(O)C(C)C(=O)C(C)C(O)C(C)C=CC(=O)O[C@H]2C(C)C(CC1)O[C@]1(CCC(C)C(CC(C)O)O1)C2C (stereo not given in full),Potency,[2],inactive
CC12CCC3C(CCC4=C(O)C(=O)CCC43C)C1CCC2=O (stereo not given),outcome,[16],inactive
same,Potency,[17],inactive
same,Potency,[18],inactive
same,Potency,[19],inactive
